Compound activity as filed in PubChem BioAssay.
KDM5B inh = KDM5B demethylase inhibition. Q9UGL1. KDM5B demethylase, FDH-coupled NADH fluorescence (FDH is formaldehyde dehydrogenase). Potency, µM (titrated, usually from 57.7 µM), actives largely listed as inhibitors. 220,000 tested, 2.6% active; further: potency means the concentration at half of the fitted maximal effect; 0% is about no effect; nearly all actives have a fitted effect of over 70% in size
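Here, H3K4me3 peptide (12.5 µM in substrate mix) is demethylated by KDM5BΔAP, 200 nM final, after 10 min compound exposure. Formaldehyde product is coupled through FDH (0.25 U/mL in mix) to NADH fluorescence; 30-min ΔRFU feeds dose-response curves.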
IP6K1 inh = inhibitors of human IP6K1; activity change, % (series mostly up to about 58 µM); 140,000 tested, 0.81% active; AID 1645851; IP6K1 kinase, ADP-Glo luminescence, 2 h; hits give low values; in the data active means activity change below about -25%; further: on the % scale 0 is the no-effect control and ±100 the full control effect
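ADP-Glo luminescence measures ADP made by human IP6K1 during a 2 h RT reaction with ATP/IP6 (mix at 1.3 mM/130 uM); top library doses 57.5 and 19.1 uM final.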
IP6K1 inh cnf = human IP6K1 inhibition, confirmatory; 1,200 tested, 13% active; AID 1645852; Potency, µM (highest dose often 49 µM), for the others: top-dose activity change, negative = inhibition, actives largely listed as inhibitors; shares compounds with IP6K1 inh; recombinant IP6K1 kinase, ADP-Glo luminescence, 2 h; further: potency means the concentration at half of the fitted maximal effect; on the % scale 0 is the no-effect control and ±100 the full control effect; nearly all actives have a fitted effect of over 65% in size
Numbers without * were called inactive; ! = not active in a repeat. Most compounds without a hit are left out; they make up all but 2.8% or so of the library. Unless noted, the call rests on the fitted dose curve; in most records, active means well fitted inhibition curve with a large enough effect; inconclusive means small, poorly fitted or top-dose-only effect; inactive means no such curve, though single readings can be large or run the other way.

For O=c1cc(-c2ccccc2)oc2ccccc12 the results were IP6K1 inh -29.8* and IP6K1 inh cnf inconclusive.
For Cc1nn2c(c1-c1ccccc1-c1ccccc1)N(C(=O)c1ccnn1C)CCC2 the results were KDM5B inh inactive and IP6K1 inh 9.0.
Screening CCCNc1c(NC(=O)Nc2ccc(C)c(C)c2)c(=O)oc2ccccc12 returned KDM5B inh inactive.
For CC(=O)N1C[C@@H]2CCCN3CCC[C@@H]([C@H]23)[C@H]1CCCC(=O)N1CCN(c2ccc(F)cc2)CC1 the results were KDM5B inh inactive and IP6K1 inh 3.4.
`O=C(c1c[nH]c2cccnc12)N1CCOCC1` gave KDM5B inh inconclusive and IP6K1 inh 14.1.
CN(C)C[C@@H]1CN(C)C[C@H]1NC(=O)c1cc(F)ccc1Cl was read as KDM5B inh inactive and IP6K1 inh -2.6.
CCOc1ccc(NC(=O)CN(c2ccc(Cl)cc2C)S(=O)(=O)c2ccccc2)cc1 was read as KDM5B inh inactive, IP6K1 inh -25.4* and IP6K1 inh cnf -10.1%.
O=C(Cc1ccc(F)cc1)N1CCC2(CC1)N=C(c1ccc(Cl)cc1)NO2 was read as KDM5B inh inconclusive and IP6K1 inh 2.7.
`COc1cccc(C(=O)N2CCC3(CC2)CN(c2ccncn2)CC3CO)c1C` (configuration not stated) gave KDM5B inh inactive and IP6K1 inh 28.8.
For O=C(Nc1cccc2ccccc12)O[C@@H]1CO[C@H]2[C@@H]1OC[C@@H]2NCC1CCCCC1 the results were KDM5B inh inconclusive and IP6K1 inh -0.7.
`Nc1nc(Nc2ccc(S(N)(=O)=O)cc2)nn1C(=O)c1c(F)cccc1F` gave IP6K1 inh -35.2* and IP6K1 inh cnf inconclusive.
`CC(C)CNC(=O)c1cn2cc(-c3cccnc3)sc2n1` gave IP6K1 inh 6.5.
c1ccc2c(c1)COC1(CCNC1)CN2CC1CCCCC1 (configuration not stated) was read as KDM5B inh inconclusive and IP6K1 inh -21.5.
CC(C(=O)NCc1ccccc1)n1ccc2cc(S(=O)(=O)N3CCCC3)ccc21 (configuration not stated) was read as KDM5B inh inconclusive, IP6K1 inh -27.3* and IP6K1 inh cnf -15.6%.
Screening COc1ccc(-c2nc3ncccc3[nH]2)cc1 returned KDM5B inh 31.6µM*!, IP6K1 inh -26.8*! and IP6K1 inh cnf inconclusive.
Screening O=C(NCc1ccc(C(F)(F)F)cc1)C1CCN(Cc2ccccc2-c2ccccc2F)CC1 returned IP6K1 inh 6.2.
Screening O=C(Nc1ccccc1)Nc1ccc(NC(=O)c2cc[n+]([O-])cc2)cc1 returned KDM5B inh inactive.
COCCCNC(=O)c1cc(-c2cccnc2)nc2c1cnn2C was read as IP6K1 inh 19.0.
`COc1ccc(N2CCN(CC(O)COc3ccc(C(C)(C)C)cc3)CC2)cc1` (configuration not stated) gave KDM5B inh inconclusive, IP6K1 inh -28.7* and IP6K1 inh cnf -9.3%.
`CCOC(=O)c1ccc(NC(=O)CSc2nnc(-c3ccncc3)n2-c2ccccc2)cc1` gave KDM5B inh inactive, IP6K1 inh -26.6* and IP6K1 inh cnf 21.4%.
COc1ccccc1-c1cccc(CN2CCC(NC(=O)NC(C)C)CC2)c1 was read as IP6K1 inh -4.6.
For COc1cc2nc(-c3cc(F)ccc3O)nc(N[C@@H]3CNC[C@H]3C(C)(C)O)c2cc1OC the results were IP6K1 inh -62.1* and IP6K1 inh cnf 3.26µM*.
CNC(=O)c1cc(C2CC2)nc2c1c(C1CCCN(C(=O)c3ccc(C)cc3)C1)nn2C (configuration not stated) was read as IP6K1 inh -8.3.
For COCCn1ccc2c(C3=CCOCC3)nc(-c3cccc(N[S+](C)(=O)[O-])c3)cc21 the results were KDM5B inh inactive and IP6K1 inh -11.1.
`CCN1CCN(C(=O)Cn2c(C)ccc(NC(=O)Nc3ccc(C)cc3)c2=O)CC1` gave KDM5B inh inconclusive and IP6K1 inh -7.3.
`Cc1cc(=S)n2cn[nH]c2n1` gave KDM5B inh inactive.
Screening CC(C)CNc1ccc2c(n1)C(C)(C(=O)Nc1ccncc1)CN(Cc1ccccc1)C2 (configuration not stated) returned KDM5B inh inactive and IP6K1 inh -3.2.
`COc1ccc2c(c1)C(CN1CCN(CC(=O)OC(C)(C)C)CC1)=CC(C)(C)CO2` gave IP6K1 inh 29.5.
For CCC(=O)N1CCc2cc(OC)c(OC)cc2C1COc1ccc2c(C)cc(=O)oc2c1 (configuration not stated) the results were KDM5B inh inactive, IP6K1 inh -30.9* and IP6K1 inh cnf -3.3%.
Screening Oc1ccc(-c2nc(C3CC3)nc3c2CN(CC2CC2)CC3)cc1 returned IP6K1 inh 19.7.
Screening CC(C(=O)Nc1ccc2[nH]c(=O)[nH]c2c1)N(C)Cc1cccc(Cl)c1Cl (configuration not stated) returned KDM5B inh inactive.
Screening COCCNc1nc(NCc2cccc(Cl)c2)c2cnn(C)c2n1 returned KDM5B inh inconclusive, IP6K1 inh -39.1* and IP6K1 inh cnf -6.7%.
CNC(=O)c1cc(C2CC2)nc2onc(C3CCN(C(=O)c4ccc(OC)cc4)CC3)c12 was read as IP6K1 inh -11.3.
Screening O=C(NCC(F)(F)F)C1CCN(c2nccc(Nc3ccccc3Cl)n2)CC1 returned IP6K1 inh 9.3.
`CC(C)OCCCNC(=O)CCCN1C(=O)CCn2nc(-c3cccn3C)cc21` gave KDM5B inh inconclusive, IP6K1 inh -33.9* and IP6K1 inh cnf 11.0%.
Screening CCc1[nH]c2c(CNC(=O)c3cnc(C)nc3)cc(C)cc2c1C returned KDM5B inh inconclusive and IP6K1 inh 19.2.
Screening COc1ccccc1NS(=O)(=O)c1cccc(C(=O)N2CCc3sccc3C2)c1 returned KDM5B inh inactive.
Screening Cc1ccc(OCC(=O)Nc2ccccc2OCc2cc(=O)n3ccccc3n2)cc1C returned KDM5B inh inactive, IP6K1 inh -26.8* and IP6K1 inh cnf -4.4%.
For CCN(CCCNC(=O)c1cc(Nc2ccc(OC)cc2OC)nc2ccccc12)c1cccc(C)c1 the results were KDM5B inh inconclusive, IP6K1 inh -36.1* and IP6K1 inh cnf -1.7%.
Screening O=C(NCc1ccc2c(c1)CCN2C(=O)c1ccncc1)c1ccccc1F returned KDM5B inh inactive, IP6K1 inh -30.0* and IP6K1 inh cnf -23.2%.
For NC(=O)c1cnc(N[C@@H]2CCCC[C@H]2N)nc1Nc1cccc(-n2nccn2)c1 the results were IP6K1 inh -16.9 and IP6K1 inh cnf inconclusive.
`CCc1ccc(-c2csc(NC3OC(=O)c4c3ccc(OC)c4OC)n2)cc1` (configuration not stated) gave KDM5B inh inactive.
O=c1cc(-c2cccnc2)oc2c(-c3ccccc3Oc3ccccc3)nccc12 was read as KDM5B inh inactive and IP6K1 inh -2.5.
